Assay results taken from the supplement of paper PMC11732987, “Enantioselective OTUD7B fragment discovery through chemoproteomics screening and high-throughput optimisation” (Communications Chemistry, 2025).

Assays:
Experiment in all cases: log2 ratio of Biotin-Ahx-Ub-VS probe labelling (fragment/DMSO); higher = less target engagement (more negative = stronger competition), active = hit call of the paper (q ≤ 0.05, log2 ratio ≤ -1)
Conditions in all cases: compound concentration: 200 uM; treatment time: 3 h
USP42 = molecular target: T1, USP42 (UniProt Q9H9J4)
T1 sequence (whole entry): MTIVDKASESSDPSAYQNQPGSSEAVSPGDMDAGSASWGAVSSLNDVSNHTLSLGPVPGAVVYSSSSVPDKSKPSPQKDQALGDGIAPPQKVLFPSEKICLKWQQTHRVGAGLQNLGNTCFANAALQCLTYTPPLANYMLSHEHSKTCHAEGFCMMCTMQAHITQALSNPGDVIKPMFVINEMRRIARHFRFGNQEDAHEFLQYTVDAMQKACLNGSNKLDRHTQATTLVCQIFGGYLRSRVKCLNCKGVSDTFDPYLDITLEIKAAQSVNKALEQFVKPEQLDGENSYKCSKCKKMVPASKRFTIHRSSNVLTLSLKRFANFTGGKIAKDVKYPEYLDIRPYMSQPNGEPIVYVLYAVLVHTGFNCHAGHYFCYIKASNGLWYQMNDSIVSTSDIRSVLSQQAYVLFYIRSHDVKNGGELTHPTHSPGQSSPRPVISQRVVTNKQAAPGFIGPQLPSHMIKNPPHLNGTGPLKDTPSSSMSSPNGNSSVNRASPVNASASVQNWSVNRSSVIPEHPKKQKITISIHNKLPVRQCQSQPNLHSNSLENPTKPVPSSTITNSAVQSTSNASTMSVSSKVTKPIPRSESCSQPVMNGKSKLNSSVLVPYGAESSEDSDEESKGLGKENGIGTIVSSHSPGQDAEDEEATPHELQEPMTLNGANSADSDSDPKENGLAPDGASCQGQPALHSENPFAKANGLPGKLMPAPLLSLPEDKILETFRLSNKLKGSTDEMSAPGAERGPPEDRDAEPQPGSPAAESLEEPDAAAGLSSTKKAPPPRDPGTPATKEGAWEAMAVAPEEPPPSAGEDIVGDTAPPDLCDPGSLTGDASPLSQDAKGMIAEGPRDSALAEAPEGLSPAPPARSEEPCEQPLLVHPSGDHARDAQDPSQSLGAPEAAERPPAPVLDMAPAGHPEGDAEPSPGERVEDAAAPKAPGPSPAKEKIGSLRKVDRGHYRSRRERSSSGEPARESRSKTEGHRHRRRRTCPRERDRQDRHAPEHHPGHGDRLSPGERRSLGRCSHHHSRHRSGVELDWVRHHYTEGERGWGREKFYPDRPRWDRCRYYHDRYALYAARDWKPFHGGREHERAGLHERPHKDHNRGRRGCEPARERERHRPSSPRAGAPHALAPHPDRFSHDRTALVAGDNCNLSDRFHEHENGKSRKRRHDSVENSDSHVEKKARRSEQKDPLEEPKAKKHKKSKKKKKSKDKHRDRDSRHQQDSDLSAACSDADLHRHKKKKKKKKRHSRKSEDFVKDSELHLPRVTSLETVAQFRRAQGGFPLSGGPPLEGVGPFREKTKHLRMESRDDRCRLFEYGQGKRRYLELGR
How it was run: (§1)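 Average log2 ratios of fragment over vehicle were obtained by unpaired t-test from global-median-normalised Spectronaut label-free quantities. Proteins with ≥2 unique peptides were included. HEK293T lysate (495 µg per sample) was treated in triplicate with fragment at 200 µM or vehicle for 3 h, then with Biotin-Ahx-Ub-VS at 0.5 µM final for 1 h, and labelled DUBs were NeutrAvidin-enriched and run by diaPASEF LC-MS/MS.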

USP46 = USP46 (UniProt P62068)
Sequence of USP46 (P62068 whole entry): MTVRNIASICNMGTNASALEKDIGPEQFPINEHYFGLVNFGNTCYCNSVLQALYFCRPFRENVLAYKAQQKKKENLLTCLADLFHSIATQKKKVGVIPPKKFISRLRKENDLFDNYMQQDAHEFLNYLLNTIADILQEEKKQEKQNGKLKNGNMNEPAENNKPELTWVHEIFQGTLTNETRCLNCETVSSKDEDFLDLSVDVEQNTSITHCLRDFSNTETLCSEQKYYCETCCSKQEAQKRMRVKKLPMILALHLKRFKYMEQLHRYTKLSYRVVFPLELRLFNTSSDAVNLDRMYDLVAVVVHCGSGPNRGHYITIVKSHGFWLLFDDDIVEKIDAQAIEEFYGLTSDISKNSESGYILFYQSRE
How it was run: as §1

USP47 = molecular target: T2, USP47 (UniProt Q96K76)
T2 sequence (whole entry): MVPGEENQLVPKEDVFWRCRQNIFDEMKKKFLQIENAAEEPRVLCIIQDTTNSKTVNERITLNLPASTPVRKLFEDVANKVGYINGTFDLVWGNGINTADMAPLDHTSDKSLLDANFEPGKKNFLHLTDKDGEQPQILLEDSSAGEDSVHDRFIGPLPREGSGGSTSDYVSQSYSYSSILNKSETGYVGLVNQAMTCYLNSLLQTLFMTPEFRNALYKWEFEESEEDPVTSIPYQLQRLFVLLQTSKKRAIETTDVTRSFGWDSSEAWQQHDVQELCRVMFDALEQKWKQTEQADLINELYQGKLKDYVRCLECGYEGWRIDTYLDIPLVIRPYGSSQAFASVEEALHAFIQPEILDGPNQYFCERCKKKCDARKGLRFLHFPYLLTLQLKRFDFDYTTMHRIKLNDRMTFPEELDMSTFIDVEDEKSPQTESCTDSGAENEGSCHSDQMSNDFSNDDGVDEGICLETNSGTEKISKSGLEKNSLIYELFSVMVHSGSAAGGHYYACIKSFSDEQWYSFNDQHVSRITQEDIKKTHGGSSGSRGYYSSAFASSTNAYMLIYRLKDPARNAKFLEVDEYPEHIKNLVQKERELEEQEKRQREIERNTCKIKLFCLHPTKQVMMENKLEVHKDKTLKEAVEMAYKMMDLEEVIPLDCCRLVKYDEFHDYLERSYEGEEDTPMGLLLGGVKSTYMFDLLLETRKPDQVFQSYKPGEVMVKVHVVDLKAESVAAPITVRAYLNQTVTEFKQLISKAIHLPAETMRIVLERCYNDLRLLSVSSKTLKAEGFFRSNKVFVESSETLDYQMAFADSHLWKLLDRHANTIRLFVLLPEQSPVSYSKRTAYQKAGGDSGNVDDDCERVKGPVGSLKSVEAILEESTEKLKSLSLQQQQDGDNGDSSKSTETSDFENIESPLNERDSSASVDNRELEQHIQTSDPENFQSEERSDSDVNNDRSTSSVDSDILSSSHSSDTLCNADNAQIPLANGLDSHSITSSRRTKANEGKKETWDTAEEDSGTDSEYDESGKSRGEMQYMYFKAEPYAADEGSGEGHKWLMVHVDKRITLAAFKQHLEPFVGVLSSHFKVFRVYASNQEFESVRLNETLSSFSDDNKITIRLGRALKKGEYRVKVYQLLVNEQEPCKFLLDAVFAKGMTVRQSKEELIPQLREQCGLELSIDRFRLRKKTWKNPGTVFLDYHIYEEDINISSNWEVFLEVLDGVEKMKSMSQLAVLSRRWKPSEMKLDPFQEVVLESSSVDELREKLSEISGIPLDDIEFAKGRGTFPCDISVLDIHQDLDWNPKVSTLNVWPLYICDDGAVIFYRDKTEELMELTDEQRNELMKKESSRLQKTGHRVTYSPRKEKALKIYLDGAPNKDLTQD
How it was run: as §1

USP48 = molecular target: T3, USP48 (UniProt Q86UV5)
T3 sequence (whole entry): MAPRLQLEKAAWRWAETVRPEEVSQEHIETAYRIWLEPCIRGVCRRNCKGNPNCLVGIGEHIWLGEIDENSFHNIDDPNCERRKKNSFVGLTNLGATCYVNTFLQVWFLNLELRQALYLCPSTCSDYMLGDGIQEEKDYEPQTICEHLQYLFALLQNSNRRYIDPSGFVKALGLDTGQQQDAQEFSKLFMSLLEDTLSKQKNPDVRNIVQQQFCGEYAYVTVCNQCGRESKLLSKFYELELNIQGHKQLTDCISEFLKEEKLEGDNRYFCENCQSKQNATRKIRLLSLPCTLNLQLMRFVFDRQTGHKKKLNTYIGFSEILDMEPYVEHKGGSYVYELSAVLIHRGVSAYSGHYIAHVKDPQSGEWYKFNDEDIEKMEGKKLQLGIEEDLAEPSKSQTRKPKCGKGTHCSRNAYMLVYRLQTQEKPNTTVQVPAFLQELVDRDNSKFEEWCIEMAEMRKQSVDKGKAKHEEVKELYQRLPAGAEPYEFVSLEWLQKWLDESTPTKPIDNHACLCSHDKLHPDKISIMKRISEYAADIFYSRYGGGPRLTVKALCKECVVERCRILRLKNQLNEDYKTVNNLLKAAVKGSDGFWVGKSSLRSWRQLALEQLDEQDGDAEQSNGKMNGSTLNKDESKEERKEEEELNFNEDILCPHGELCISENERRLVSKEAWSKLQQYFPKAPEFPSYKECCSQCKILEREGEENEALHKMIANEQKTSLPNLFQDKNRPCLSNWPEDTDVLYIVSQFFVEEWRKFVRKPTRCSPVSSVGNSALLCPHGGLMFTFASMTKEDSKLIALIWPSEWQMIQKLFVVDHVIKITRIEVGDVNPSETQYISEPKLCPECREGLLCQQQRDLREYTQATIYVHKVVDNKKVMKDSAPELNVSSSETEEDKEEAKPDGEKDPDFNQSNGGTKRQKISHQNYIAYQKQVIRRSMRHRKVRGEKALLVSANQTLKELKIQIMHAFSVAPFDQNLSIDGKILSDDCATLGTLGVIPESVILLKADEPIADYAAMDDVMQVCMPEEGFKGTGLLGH
How it was run: as §1

USP5 = molecular target: T4, USP5 (UniProt P45974)
T4 sequence (whole entry): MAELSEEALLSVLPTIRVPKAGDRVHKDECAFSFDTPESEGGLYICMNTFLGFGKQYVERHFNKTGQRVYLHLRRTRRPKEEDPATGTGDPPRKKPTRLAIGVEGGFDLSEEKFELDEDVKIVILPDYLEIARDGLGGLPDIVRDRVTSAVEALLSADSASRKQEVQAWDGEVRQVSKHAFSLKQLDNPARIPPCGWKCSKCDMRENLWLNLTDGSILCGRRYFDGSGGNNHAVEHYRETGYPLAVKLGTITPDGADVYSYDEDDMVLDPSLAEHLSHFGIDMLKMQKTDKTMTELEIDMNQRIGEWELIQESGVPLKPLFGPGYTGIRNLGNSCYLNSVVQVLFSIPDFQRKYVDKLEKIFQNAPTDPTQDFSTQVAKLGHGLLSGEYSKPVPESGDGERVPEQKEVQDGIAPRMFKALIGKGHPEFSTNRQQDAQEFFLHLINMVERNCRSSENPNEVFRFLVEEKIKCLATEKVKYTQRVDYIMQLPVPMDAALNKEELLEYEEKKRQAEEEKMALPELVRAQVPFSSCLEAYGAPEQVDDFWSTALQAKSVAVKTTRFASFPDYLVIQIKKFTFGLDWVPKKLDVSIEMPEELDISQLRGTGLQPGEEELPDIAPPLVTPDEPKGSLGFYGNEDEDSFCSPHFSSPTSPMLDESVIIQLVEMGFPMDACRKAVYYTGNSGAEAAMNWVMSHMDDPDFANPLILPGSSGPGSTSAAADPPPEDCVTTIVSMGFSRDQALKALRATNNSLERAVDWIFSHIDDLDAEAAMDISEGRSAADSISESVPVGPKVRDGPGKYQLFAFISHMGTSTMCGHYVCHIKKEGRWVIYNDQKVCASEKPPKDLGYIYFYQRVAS
How it was run: as §1

USP54 = USP54 (UniProt Q70EL1)
How it was run: as §1

USP7 = USP7 (UniProt Q93009)
Sequence of USP7 (Q93009 whole entry, looked up): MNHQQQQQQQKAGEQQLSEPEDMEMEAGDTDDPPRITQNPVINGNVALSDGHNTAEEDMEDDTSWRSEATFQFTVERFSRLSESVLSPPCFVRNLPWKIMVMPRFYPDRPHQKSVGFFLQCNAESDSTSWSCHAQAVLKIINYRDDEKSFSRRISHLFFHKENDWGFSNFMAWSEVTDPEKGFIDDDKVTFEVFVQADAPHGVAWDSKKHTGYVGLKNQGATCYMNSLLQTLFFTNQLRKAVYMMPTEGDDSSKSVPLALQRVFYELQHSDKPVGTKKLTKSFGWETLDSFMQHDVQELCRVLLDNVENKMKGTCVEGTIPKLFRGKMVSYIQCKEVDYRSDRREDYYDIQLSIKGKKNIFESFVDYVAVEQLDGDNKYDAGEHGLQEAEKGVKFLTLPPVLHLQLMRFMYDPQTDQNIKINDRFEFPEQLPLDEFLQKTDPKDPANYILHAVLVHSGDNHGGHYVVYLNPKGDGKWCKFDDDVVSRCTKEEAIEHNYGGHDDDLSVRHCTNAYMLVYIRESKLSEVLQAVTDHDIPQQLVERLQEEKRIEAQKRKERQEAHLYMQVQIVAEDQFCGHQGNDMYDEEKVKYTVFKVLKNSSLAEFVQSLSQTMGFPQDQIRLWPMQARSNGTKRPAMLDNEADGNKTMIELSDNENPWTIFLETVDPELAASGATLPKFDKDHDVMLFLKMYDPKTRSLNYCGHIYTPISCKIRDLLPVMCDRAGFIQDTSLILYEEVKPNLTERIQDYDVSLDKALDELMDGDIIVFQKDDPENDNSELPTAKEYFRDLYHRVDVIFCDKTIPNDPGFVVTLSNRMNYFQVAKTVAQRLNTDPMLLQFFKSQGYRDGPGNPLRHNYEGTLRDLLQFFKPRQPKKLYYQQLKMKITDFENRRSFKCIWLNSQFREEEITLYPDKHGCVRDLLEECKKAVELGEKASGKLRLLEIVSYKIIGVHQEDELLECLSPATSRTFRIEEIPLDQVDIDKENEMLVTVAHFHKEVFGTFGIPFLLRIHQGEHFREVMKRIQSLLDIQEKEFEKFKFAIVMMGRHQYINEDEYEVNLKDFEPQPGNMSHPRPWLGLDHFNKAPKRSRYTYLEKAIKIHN
How it was run: as §1

USP8 = molecular target: T5, USP8 (UniProt P40818)
T5 sequence (whole entry): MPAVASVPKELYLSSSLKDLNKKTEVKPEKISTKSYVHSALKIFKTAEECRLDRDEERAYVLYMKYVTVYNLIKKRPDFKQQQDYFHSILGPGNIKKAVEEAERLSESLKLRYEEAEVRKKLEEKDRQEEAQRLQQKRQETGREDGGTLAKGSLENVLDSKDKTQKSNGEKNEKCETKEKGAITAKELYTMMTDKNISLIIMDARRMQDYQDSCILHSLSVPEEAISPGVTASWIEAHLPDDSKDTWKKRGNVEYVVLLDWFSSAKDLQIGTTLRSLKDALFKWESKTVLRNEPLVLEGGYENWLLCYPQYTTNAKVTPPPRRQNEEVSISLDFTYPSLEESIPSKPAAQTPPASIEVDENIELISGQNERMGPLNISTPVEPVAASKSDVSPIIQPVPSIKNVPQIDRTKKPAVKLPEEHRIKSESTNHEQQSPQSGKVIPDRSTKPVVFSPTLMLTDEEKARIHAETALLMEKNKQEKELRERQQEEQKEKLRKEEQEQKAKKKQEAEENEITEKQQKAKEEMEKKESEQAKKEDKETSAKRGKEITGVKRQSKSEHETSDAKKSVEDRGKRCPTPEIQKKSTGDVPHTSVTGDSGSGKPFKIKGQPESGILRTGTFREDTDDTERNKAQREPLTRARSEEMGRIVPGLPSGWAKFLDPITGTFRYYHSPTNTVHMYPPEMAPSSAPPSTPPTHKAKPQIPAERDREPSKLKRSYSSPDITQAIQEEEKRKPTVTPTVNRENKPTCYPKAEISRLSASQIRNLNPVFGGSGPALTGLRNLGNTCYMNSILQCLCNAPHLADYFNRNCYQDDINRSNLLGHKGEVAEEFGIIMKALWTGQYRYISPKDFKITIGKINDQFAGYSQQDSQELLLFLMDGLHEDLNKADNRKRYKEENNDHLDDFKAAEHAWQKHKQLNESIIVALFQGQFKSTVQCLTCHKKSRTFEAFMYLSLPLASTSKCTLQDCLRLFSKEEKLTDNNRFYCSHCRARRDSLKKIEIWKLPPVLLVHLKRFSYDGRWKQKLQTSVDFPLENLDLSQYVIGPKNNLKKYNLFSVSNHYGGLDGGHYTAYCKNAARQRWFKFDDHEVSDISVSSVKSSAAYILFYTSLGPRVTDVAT
How it was run: as §1

USP9X = USP9X (UniProt Q93008)
Sequence of USP9X (Q93008 whole entry): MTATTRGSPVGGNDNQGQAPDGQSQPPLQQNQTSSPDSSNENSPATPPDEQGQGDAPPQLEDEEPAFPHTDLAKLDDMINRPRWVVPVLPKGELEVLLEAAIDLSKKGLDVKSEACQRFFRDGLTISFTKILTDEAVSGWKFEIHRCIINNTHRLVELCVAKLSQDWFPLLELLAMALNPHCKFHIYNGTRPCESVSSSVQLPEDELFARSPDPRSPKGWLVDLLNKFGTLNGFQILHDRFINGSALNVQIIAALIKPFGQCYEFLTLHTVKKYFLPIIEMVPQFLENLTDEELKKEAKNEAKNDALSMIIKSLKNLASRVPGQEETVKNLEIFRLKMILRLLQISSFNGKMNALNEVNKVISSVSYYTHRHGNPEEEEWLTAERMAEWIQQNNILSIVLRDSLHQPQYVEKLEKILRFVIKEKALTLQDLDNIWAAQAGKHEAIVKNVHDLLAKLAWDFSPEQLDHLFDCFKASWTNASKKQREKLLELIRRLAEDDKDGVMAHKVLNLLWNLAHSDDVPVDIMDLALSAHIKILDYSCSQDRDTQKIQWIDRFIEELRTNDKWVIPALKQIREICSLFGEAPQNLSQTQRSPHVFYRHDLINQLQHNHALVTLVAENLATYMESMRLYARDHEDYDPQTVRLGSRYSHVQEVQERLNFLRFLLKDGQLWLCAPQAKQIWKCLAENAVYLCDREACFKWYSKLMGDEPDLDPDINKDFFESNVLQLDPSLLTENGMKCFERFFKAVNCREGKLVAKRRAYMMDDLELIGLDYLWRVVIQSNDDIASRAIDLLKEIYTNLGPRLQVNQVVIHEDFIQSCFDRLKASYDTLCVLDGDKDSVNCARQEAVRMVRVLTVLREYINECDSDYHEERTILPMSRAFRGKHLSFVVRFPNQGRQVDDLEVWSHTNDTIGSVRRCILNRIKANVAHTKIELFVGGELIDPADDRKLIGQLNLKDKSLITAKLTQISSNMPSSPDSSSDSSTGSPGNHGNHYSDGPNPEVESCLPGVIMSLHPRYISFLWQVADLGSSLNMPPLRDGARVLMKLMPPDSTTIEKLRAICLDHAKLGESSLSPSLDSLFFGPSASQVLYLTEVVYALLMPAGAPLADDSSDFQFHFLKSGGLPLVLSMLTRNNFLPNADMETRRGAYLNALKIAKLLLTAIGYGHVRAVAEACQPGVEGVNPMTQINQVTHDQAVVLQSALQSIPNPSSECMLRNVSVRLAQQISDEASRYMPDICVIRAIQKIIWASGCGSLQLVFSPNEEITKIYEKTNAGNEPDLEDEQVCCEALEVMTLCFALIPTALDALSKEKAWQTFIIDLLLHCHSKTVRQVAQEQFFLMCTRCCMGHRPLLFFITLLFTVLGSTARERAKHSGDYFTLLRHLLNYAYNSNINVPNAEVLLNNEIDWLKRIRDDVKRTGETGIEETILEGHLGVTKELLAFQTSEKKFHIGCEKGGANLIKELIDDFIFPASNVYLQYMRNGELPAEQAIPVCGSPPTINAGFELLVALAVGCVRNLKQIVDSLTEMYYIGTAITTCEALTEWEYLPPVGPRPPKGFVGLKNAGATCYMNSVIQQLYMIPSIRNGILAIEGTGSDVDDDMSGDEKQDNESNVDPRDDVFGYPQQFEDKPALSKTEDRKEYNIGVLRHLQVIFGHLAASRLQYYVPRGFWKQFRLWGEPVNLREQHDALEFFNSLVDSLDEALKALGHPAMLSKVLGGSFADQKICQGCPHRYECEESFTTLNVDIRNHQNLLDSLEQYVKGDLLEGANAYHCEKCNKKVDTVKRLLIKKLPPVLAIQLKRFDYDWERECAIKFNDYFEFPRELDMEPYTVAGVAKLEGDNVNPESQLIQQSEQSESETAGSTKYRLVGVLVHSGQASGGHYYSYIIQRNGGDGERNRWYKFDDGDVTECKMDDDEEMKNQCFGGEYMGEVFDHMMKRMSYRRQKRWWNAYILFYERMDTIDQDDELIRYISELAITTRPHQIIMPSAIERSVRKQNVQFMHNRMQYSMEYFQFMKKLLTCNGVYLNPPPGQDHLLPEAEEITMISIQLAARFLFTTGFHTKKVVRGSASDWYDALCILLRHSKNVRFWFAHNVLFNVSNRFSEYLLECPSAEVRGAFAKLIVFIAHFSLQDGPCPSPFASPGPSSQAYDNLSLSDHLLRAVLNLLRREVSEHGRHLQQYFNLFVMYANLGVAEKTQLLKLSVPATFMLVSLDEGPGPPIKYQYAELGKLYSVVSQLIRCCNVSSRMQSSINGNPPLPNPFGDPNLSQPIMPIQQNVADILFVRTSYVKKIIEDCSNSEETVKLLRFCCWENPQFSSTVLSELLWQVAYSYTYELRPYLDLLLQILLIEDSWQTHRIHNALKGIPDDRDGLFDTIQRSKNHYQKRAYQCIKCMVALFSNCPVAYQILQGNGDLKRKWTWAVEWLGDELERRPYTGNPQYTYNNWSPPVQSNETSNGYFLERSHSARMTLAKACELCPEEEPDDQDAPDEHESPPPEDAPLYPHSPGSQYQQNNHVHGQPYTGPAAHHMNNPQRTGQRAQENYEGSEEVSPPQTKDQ
How it was run: as §1

UniProt O00487 = molecular target: UniProt O00487
Sequence of UniProt O00487 (O00487 whole entry): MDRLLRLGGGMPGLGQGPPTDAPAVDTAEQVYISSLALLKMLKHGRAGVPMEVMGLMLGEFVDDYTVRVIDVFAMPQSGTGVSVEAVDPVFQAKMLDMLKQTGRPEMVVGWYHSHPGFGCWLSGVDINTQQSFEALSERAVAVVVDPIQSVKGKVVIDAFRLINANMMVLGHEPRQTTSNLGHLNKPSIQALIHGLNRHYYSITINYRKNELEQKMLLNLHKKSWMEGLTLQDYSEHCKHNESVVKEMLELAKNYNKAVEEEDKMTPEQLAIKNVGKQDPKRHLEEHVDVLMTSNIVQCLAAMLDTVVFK
How it was run: as §1

Measured: log2 ratio of Biotin-Ahx-Ub-VS probe labelling

O=C(CCl)Nc1nc(-c2cccs2)cs1
inactive: USP42 0.598 | USP46 -0.255 | USP47 -0.799 | USP48 -0.537 | USP5 0.0914 | USP54 0.00682 | USP7 -0.679 | USP8 0.0395 | USP9X -0.505 | UniProt O00487 -0.17
